About 83,000 compounds went through this panel and 20% of them were active in at least one assay; those are over-represented in the sample as a whole.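 Interpretation: 100, growth as untreated; towards 0, rising growth inhibition; 0, no net growth; 0 to -100, cell death. Compounds scoring below 10 were considered active.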 Values without a mark were called inactive. The source made the active and inactive calls.
What was measured:
Test in all cases: NCI-60 one-dose screen, 48 h (100 = growth as untreated, 0 = no growth, -100 = all killed)
Conditions in all cases: 10 µM
[1] = test system: SK-MEL-2 melanoma
[2] = test system: EKVX NSCLC
[3] = test system: SN12C renal
[4] = test system: UO-31 renal
[5] = test system: TK-10 renal
[6] = test system: ACHN renal
[7] = test system: CAKI-1 renal
[8] = test system: A498 renal
[9] = test system: CCRF-CEM leukemia
[10] = test system: RPMI-8226 leukemia
[11] = test system: OVCAR-8 ovarian
[12] = test system: OVCAR-5 ovarian
[13] = test system: OVCAR-4 ovarian
[14] = test system: SK-OV-3 ovarian
[15] = test system: IGROV1 ovarian
[16] = test system: OVCAR-3 ovarian
[17] = test system: HS 578T breast
[18] = test system: NCI/ADR-RES ovarian
[19] = test system: MOLT-4 leukemia
[20] = test system: SR leukemia

Structure (SMILES) | growth [1] | growth [2] | growth [3] | growth [4] | growth [5] | growth [6] | growth [7] | growth [8] | growth [9] | growth [10] | growth [11] | growth [12] | growth [13] | growth [14] | growth [15] | growth [16] | growth [17] | growth [18] | growth [19] | growth [20]
CCN1CCN(c2ccc(NC(=O)Nc3ccc4c(c3F)CCN4c3ccnc(C(=O)NC)c3)cc2C(F)(F)F)CC1 | 99.6% | -76.9% (active) | 104% | 85.3% | 118% | 54.9% | -87.9% (active) | 142% | -42.3% (active) | -40.2% (active) | -75.4% (active) | 57.5% | -89.6% (active) | 103% | 113% | -85.6% (active) | 68.3% | -67.6% (active) | – | –
Cc1cc(C)cc(Oc2cccc(-c3c(C)nnn3C3CCN(CCN(C)C)CC3)n2)c1 | 38.7% | 39.7% | 41.4% | 15.8% | 21.1% | 26.2% | 7.83% (active) | 56.4% | 16.7% | -12.1% (active) | 35.9% | 58% | 38.9% | 9.31% (active) | 36.2% | 38% | 5.31% (active) | 32.4% | – | –
C=CC(=O)Nc1nc(-c2cccc(NS(=O)(=O)c3cccc4c(N(C)C)cccc34)c2)cs1 | -62.7% (active) | 29% | -56.6% (active) | -100% (active) | -76.9% (active) | -79.8% (active) | -87.5% (active) | 25.7% | -32% (active) | -36.2% (active) | -38.9% (active) | -61.6% (active) | 7.55% (active) | 47.4% | -74.1% (active) | -69.4% (active) | -0.555% (active) | -56.7% (active) | – | –
Cc1cc2c(c(O)c1Br)-c1ncoc1C(=O)[C@]1(C)CC[C@H](C(C)C)[C@H]21 | 4.52% (active) | 46.7% | 54.5% | 50.3% | 68.8% | 52.2% | 55.4% | 104% | 14.2% | 4.28% (active) | 32.6% | 73.2% | 52.4% | 57% | 52.2% | 18.2% | 54.7% | 27.8% | – | –
Cc1ccc(S(=O)(=O)c2nc(-c3ccccc3)oc2S(=O)(=O)CC(=O)N2CCCC2)cc1 | -50.6% (active) | 5.22% (active) | -85% (active) | -100% (active) | -99.7% (active) | -100% (active) | -100% (active) | 90.1% | -64.4% (active) | -53.4% (active) | -86.7% (active) | -87.2% (active) | -92.7% (active) | 68.4% | 18.4% | -92.8% (active) | 20.5% | -69.5% (active) | – | –
Cc1ccc(-c2nc3ccc(C(=O)N=Nc4c(O)[nH]c5ccc(Cl)cc45)cc3[nH]2)cc1 | 57.3% | 37.9% | 23% | 72.4% | 65.6% | 55.1% | 58% | 119% | -31.7% (active) | 32.6% | -33.9% (active) | 18.2% | -63.6% (active) | 30.7% | 18.1% | -47.2% (active) | -0.441% (active) | 54.1% | – | –
C#CCNC(=O)[C@]12CCC(C)(C)C[C@H]1C1=CC[C@@H]3[C@@](C)(CCC#N)[C@H](C(=C)C)CC[C@@]3(C)[C@]1(C)CC2 | 57.2% | 57.8% | 68.7% | 36.6% | 71.5% | 60.2% | 40.3% | 129% | 26.2% | 22.2% | 64.2% | 77.4% | 68.2% | 62.6% | 71.9% | 91.8% | 79.4% | 62.5% | – | –
CN1CCN(c2ccc(Nc3nc(NCCCNC(=O)C4CCCCC4)c4sccc4n3)cc2)CC1 | 102% | 67.3% | 70.6% | 62.4% | 99.4% | 36.2% | 57.2% | 144% | 18% | -12.3% (active) | 57.5% | 67.3% | 48.9% | 98% | 76.9% | 33.4% | 42.9% | 74.3% | – | –
CCN(CC)CCOc1ccc(C(=C(C)c2ccccc2)c2ccc(OCCN(CC)CC)cc2)cc1 | -75.8% (active) | 35.3% | 56.9% | -41.6% (active) | -9.31% (active) | -13.3% (active) | 8.81% (active) | 78.5% | -27.2% (active) | -35.4% (active) | 25.2% | 24.9% | 13.6% | 58% | 34% | -7.71% (active) | -8.15% (active) | 29% | – | –
COc1ccc(-c2nc(S(=O)(=O)c3ccc(C)cc3)c(S(C)(=O)=O)o2)cc1 | -62.4% (active) | 36.8% | -73.3% (active) | -100% (active) | -100% (active) | -100% (active) | -100% (active) | 116% | -50.5% (active) | -40.3% (active) | -77.5% (active) | -88% (active) | -90.2% (active) | 83.6% | -24% (active) | -92.4% (active) | 8.31% (active) | -62.4% (active) | – | –
O=C(Nc1ccc(F)c(Cl)c1)c1cc(-c2ccc(F)cc2F)ccc1O | -69.2% (active) | -5.82% (active) | -17.3% (active) | -5.93% (active) | 19.1% | -13.4% (active) | -18.2% (active) | -21% (active) | 0.694% (active) | -28.6% (active) | 6.82% (active) | 0.459% (active) | 12.9% | -5.38% (active) | 16.4% | 9.88% (active) | -3% (active) | -15.1% (active) | – | –
Cc1ccc(/C=C(\C#N)n2nnc3c(F)cccc32)cc1 | 16.5% | 28.8% | 4.19% (active) | 15.2% | 0.416% (active) | 19.7% | 21.8% | 71.8% | 10.1% | 6.26% (active) | -70.7% (active) | -7.34% (active) | 51.2% | 29.5% | 8.21% (active) | 0.864% (active) | 29.2% | 12.9% | – | –
C=C1CCC2C3(C)COC(c4c(F)cccc4F)OC3CCC2(C)C1C/C=C1/C(=O)OCC1O (stereo unspecified) | -44.7% (active) | 3.87% (active) | -24.1% (active) | -91.6% (active) | -23.2% (active) | -97.8% (active) | 2.15% (active) | – | 13.9% | 15.3% | -42.5% (active) | -10% (active) | 12.4% | 54.7% | -26.7% (active) | -67.9% (active) | – | -15.1% (active) | 11.4% | 14.8%
O=C(N/C(=C1/OCCN1Cc1ccccc1)[P+](c1ccccc1)(c1ccccc1)c1ccccc1)c1ccccc1 | -27.6% (active) | 14.6% | 7.37% (active) | 83.1% | 26.1% | 82.6% | 79.5% | – | 13.3% | 0.374% (active) | 16.5% | 67.3% | 21.2% | 23% | 2.86% (active) | -7.02% (active) | -2.64% (active) | 97.8% | 20.6% | 8.3% (active)
N#Cc1ccc(-c2nn(-c3ccc(C(=O)O)cc3)cc2CNc2ccc(Oc3ccccc3)cc2)cc1 | 55.6% | 75% | 34.1% | 66.5% | 77.1% | 47.3% | 59.7% | – | 19.3% | 22.4% | 39.2% | 81.1% | 73.7% | 111% | 74.7% | 45.1% | 53.9% | 17.1% | 19.9% | 37.3%
Cc1ccc(/C(CSc2nnc(-c3c[nH]c4ccccc34)n2-c2ccccc2)=N/O)cc1 | 62.7% | 28.3% | -36.7% (active) | 6.45% (active) | – | -61.7% (active) | -27.4% (active) | 91.9% | -35% (active) | -19.1% (active) | -27.8% (active) | -48.9% (active) | -87.2% (active) | 11.5% | -62.4% (active) | 14.7% | -53.5% (active) | -68.4% (active) | -27.8% (active) | 9.79% (active)
